From PubChem BioAssay AID651597 (National Center for Advancing Translational Sciences (NCATS), 2012)
Where “and” joins values, the source holds several entries; their conditions need not be identical. Identical values can stand only once. Screen size: about 1,100 compounds; about 390 (35%) were called active. About 30% were inconclusive and are not listed. The call rests on the fitted dose curve; in most records, active means well fitted inhibition curve with a large enough effect; inconclusive means small, poorly fitted or top-dose-only effect; inactive means flat fitted curve, though single readings scatter. The list shows a part of the results. Entries that show only a call come without a potency.

These compounds were tested against Luciferin 4-monooxygenase (Photinus pyralis) (UniProt P08659) (assay: qHTS of Nrf2 Activators: Hit Validation in Secondary FLuc Assay). Settings: firefly luciferase inhibition counter-screen, luminescence; series mostly up to 57.5 µM.
Method in brief: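 Purified firefly luciferase is tested for inhibition by compounds in the presence of its substrates, ATP and D-luciferin, each at Km. Inhibition marks likely false positives arising from reporter-enzyme stabilization.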
Further: nearly all actives have a fitted effect of over 65% in size.
Potency means the concentration at half of the fitted maximal effect.

| Compound | Potency |
| --- | --- |
| Cc1cccc2nc3c(nc12)-c1ccccc1C3=O | inactive |
| Cc1cc(C)c(C#N)c(SCC(=O)c2cccs2)n1 | 12 µM (active) |
| O=C(OCC(=O)N1CCCC1)c1cc([N+](=O)[O-])ccc1Cl | inactive |
| CC1CCCCC1NC(=O)COC(=O)c1c2c(nc3ccccc13)/C(=C/c1ccco1)CC2 (stereo not drawn) | 4.78 µM (active) |
| CN1CCCC1CCNc1ccc2c(=O)c3ccccc3oc2c1 (stereo not drawn) | 6.75 µM (active) |
| Fc1cccc(Cc2c(-c3ccco3)nc3c4ccccc4ccn23)c1 | 0.379 µM (active) |
| O=C(Nc1cc(Cl)ccc1-n1cncn1)c1ccco1 | inactive |
| N/C(=N\OC(=O)c1cc(Cl)ccc1Cl)c1ccncc1 | 15.1 µM (active) |
| N#Cc1c(NC(=O)c2ccc([N+](=O)[O-])o2)sc2c1CCC2 | 1.69 µM (active) |
| O=C(COC(=O)/C=C/c1ccco1)NCc1ccccc1Cl | inactive |
| Cn1c(/C=C/c2cccc(Br)c2)nc2ccccc2c1=O | 10.7 µM (active) |
| CC(=O)Cn1nnc2sc(-c3ccccc3)cc2c1=O | 6.01 µM (active) and 5.36 µM (active) |
| COC(=O)c1c(NC(=O)c2ccccc2)sc(C(N)=O)c1C | inactive |
| COc1ccc(N(CCCN2C(=O)c3cccc4cccc(c34)C2=O)C(=O)c2cccc(OC)c2)cc1 | inactive |
| Cc1nc(/N=C(\N)NC(=O)c2ccccc2)nc2ccccc12 | 3.79 µM (active) |
| COc1nc(-c2ccccc2)cc(-c2ccccc2)n1 | inactive |
| O=[N+]([O-])c1ccccc1S(=O)c1ccccc1[N+](=O)[O-] | inactive |
| Cc1cc(C)c(C#N)c(SCC(=O)c2ccccc2)n1 | inactive |
| COC(=O)c1sccc1NC(=O)c1cccc(F)c1 | inactive |
| O=C1C2C(C(=O)N1/N=C/c1ccc([N+](=O)[O-])o1)C1C=CC2C12CC2 (stereo not drawn) | inactive |
| Cc1cc(C)c2oc(-c3ccc(C)c(NC(=O)/C=C/c4ccco4)c3)nc2c1 | 2.39 µM (active) |
| COc1cc2c(cc1Cl)/C(=C\CCN(C)C)c1ccccc1S2 | inactive |

| Compound | Potency |
| --- | --- |
| COc1ccc(Cl)cc1NC(=O)c1cc(C)no1 | inactive |
| CC(C)(C)/C(O)=C/c1nc2cc(Cl)ccc2oc1=O | inactive |
| O=[N+]([O-])c1ccc(/C=C/c2ccc3cccc([N+](=O)[O-])c3n2)cc1 | inactive |
| COc1ccc2oc3cc(Cl)ccc3c(=O)c2c1 | 1.69 µM (active) |
| Cc1ccc(Cn2c(/C=C/c3ccco3)nc3ccccc32)cc1 | 6.01 µM (active) |
| Oc1ccc(Br)cc1-c1cc(-c2ccco2)[nH]n1 | 16.9 µM (active) |
| CCOC(=O)c1cnc(-c2ccccc2)nc1-c1ccccc1 | inactive |
| FC(F)(F)c1ccccc1Cc1c(-c2ccccc2)nc2c3ccccc3ccn12 | 5.36 µM (active) |
| O=C(CC(=O)Nc1ccccc1[N+](=O)[O-])Nc1ccccc1[N+](=O)[O-] | inactive |
| CCc1c(C)sc(NC(=O)c2ccco2)c1C#N | 12 µM (active) |
| CN1c2ccsc2/C(=N/Nc2ccccc2)CS1(=O)=O | 7.57 µM (active) |
| O=C(CN1CC(=O)Oc2ccccc21)OCC(=O)c1ccc(F)cc1 | inactive |
| Clc1cc(Cl)cc(Nc2ncnc(-n3cccc3)n2)c1 | inactive |
| O=C(NNC(=O)c1nc(Cl)ccc1Cl)c1ccc(F)cc1 | inactive |
| Cc1cc(C)c2c(NC(=S)NC(=O)c3ccccc3)nn(C)c2n1 | inactive |
| Cc1nc(NCc2ccco2)nc2c1C(=O)CC(C)C2 (stereo not drawn) | inactive |
| Brc1ccc(-c2nnc(-c3cccnc3)c3conc23)cc1 | inactive |
| COc1cccc(/C=C2/CCC(CN(C)C)C2=O)c1 (stereo not drawn) | 1.51 µM (active) |
| N/C(=N\OC(=O)c1ccco1)c1cccc(Br)c1 | 2.39 µM (active) |
| COc1ccc(NC(=O)CSc2ccc(-c3ccco3)nn2)c(OC)c1 | 3.38 µM (active) |
| Cc1cc(C)c(C#N)c(OCC(=O)c2ccccc2)n1 | inactive |
| CS(=O)(=O)c1nc(S(=O)(=O)c2ccc(Cl)cc2)c(N2CCOCC2)s1 | inactive |

| Compound | Potency |
| --- | --- |
| Cc1ccc(S(=O)(=O)c2nc(S(C)(=O)=O)sc2N2CCCCC2C)cc1 (stereo not drawn) | inactive |
| COc1ncccc1-c1cc2nc(NCCNC(C)=O)n(C)c(=O)c2s1 | 15.1 µM (active) |
| Cn1c(=O)n(C)c2cc(NC(=O)c3cccc([N+](=O)[O-])c3)c(Br)cc21 | inactive |
| O=C(NNC(=O)C12CC3CC(CC(C3)C1)C2)c1cccc([N+](=O)[O-])c1 | inactive |
| N/C(=N\OC(=O)/C=C/c1ccccc1)c1cccnc1 | 5.36 µM (active) |
| Cc1cc(CNC(=O)c2cccc([N+](=O)[O-])c2)c2ccccc2n1 | inactive |
| Cc1nn2c(-c3ccccc3)nnc2c2ccccc12 | 10.7 µM (active) |
| COC(=O)c1cc2nc(-c3ccccc3)cc(C(F)(F)F)n2n1 | inactive |
| Nc1c(C(=O)Nc2ccccc2Br)sc2nc(-c3cccs3)ccc12 | 8.49 µM (active) |
| CC1(C)CC[C@]2(C(=O)n3ccnc3)CC[C@]3(C)[C@H](C(=O)C=C4[C@@]5(C)C=C(C#N)C(=O)C(C)(C)[C@@H]5CC[C@]43C)[C@@H]2C1 | 0.478 µM (active) |
| O=C(N/N=C/C(Br)=C/c1ccccc1)c1ccc([N+](=O)[O-])cc1 | inactive |
| Cc1ccccc1/C=C1\C(=O)Nc2ccc(F)cc21 | inactive |
| O=C(NNC(=O)c1sccc1-n1cccc1)c1cccc(Cl)c1 | inactive |
| Cc1cc(C)cc(NC(=O)/C=C/c2ccc([N+](=O)[O-])s2)c1 | inactive |
| O=C(Nc1nnc(-c2cccs2)s1)C1CC1 | inactive |
| CS(=O)(=O)c1nc(S(=O)(=O)c2ccc(Cl)cc2)c(N2CCC3(CC2)OCCO3)s1 | inactive |
| N#CC(C(=O)NCc1ccco1)c1nc2ccccc2nc1N1CCOCC1 (stereo not drawn) | inactive |
| CNc1ccc(Br)cc(C(=O)/C=C/c2cccc(OC)c2)c1=O | 8.49 µM (active) |
| COc1ccc(NC(=O)C2CC(=O)N/C(=N/N=C/c3ccco3)S2)cc1 (stereo not drawn) | inactive |
| O=C(CSc1cccc[n+]1[O-])Nc1cc([N+](=O)[O-])ccc1Cl | inactive |
| O=C1/C(=C/c2ccccc2)CCc2ccc(Cl)nc21 | 10.7 µM (active) |
| Fc1ccc(Nc2nc3ccccc3n3cnnc23)c(F)c1 | inactive |

| Compound | Potency |
| --- | --- |
| COC(=O)c1sccc1NC(=O)c1ccccc1 | inactive |
| Cc1[nH]c2ccccc2c1N=Nc1ccccc1F | 19 µM (active) |
| COc1ccc(-c2cc3ccccc3oc2=O)cc1NC(=O)c1ccc([N+](=O)[O-])o1 | inactive |
| Cc1c(Nc2nc3ccccc3n3cnnc23)cccc1[N+](=O)[O-] | inactive |
| O=C1NC(=Nc2ccccc2)S/C1=C\C=C\c1ccco1 | 6.01 µM (active) |
| O=C(NCC1CCCO1)c1ccc([N+](=O)[O-])o1 (stereo not drawn) | inactive |
| Oc1c(-c2cc(-c3ccco3)[nH]n2)ccc2ccccc12 | 0.953 µM (active) |
| Brc1ccc2nc(-c3ccco3)c(Cc3ccsc3)n2c1 | 5.36 µM (active) |
| O=C(/C=C/c1ccco1)Nc1ccc2nn(-c3ccccc3)nc2c1 | 9.53 µM (active) |
| O=C1C(=Cc2ccco2)CCCC1=Cc1ccco1 | 2.69 µM (active) |
| COc1ccc(Cl)cc1C(=O)O/N=C(\N)c1ccncc1 | inactive |
| NC(=O)c1nc(Nc2ccccc2)sc1NC(=O)c1ccccc1Br | inactive |
| COc1c(Cl)cc(C(=O)NCc2ccco2)cc1Cl | inactive |
| Cc1cc2c(cc1C)N(C(=O)CCl)CC(=O)N2 | inactive |
| CCN(CC)c1ccc2c(c1)oc(=O)c1c(Cl)cc(=O)oc12 | 6.01 µM (active) |
| COC(=O)c1ccc2nc(-c3ccco3)c(Cc3ccccc3)n2c1 | 3.38 µM (active) |
| O=C(c1ccco1)c1cn(CC(=O)N2CCCc3ccccc32)c2ccccc12 | inactive |
| Cc1cc(Cl)cc2sc(NC(=O)c3ccco3)nc12 | 1.69 µM (active) |
| c1ccc(Cc2c(-c3ccco3)nc3c4ccccc4ccn23)cc1 | 0.601 µM (active) |
| Brc1cc(Cc2nnc(-c3ccccc3)o2)c(Br)s1 | inactive |
| COc1ccccc1NC(=O)CSc1ccc(-c2ccco2)nn1 | 15.1 µM (active) |
| Cc1ccsc1/C=N/N=C1\C(=O)Nc2ccccc21 | 3.38 µM (active) |

| Compound | Potency |
| --- | --- |
| Cc1csc(NC(=S)NC(=O)c2ccccc2)n1 | 2.13 µM (active) |
| Cc1ccc(Cl)c2sc(NC(=O)C3CC3)nc12 | inactive |
| CC(=O)Nc1ccc2nc(NC(=O)c3ccco3)sc2c1 | 2.39 µM (active) |
| O=[N+]([O-])c1cc(-c2nc(-c3ccccc3)no2)ccc1NCc1cccnc1 | 4.78 µM (active) |
| Cc1ccc2oc(-c3cccc(NC(=O)c4ccc(Br)o4)c3)nc2c1 | 8.49 µM (active) |
| Cc1cc(Br)ccc1NC(=O)CNC(=O)Cn1ncc(Cl)c(Cl)c1=O | inactive |
| CN1CCN(S(=O)(=O)c2ccc(Sc3nnnn3-c3ccccc3)c([N+](=O)[O-])c2)CC1 | inactive |
| COc1cc(OC)cc(C(=O)O/N=C(\N)c2cccc(C)c2)c1 | 9.53 µM (active) |
| C=CCSc1nccc(-c2cc(Cl)sc2Cl)n1 | inactive |
| O=C(N=Nc1c(O)[nH]c2ccccc12)c1ccco1 | 3.01 µM (active) |
| O=[N+]([O-])c1ccccc1/C=N/Nc1nccnc1Cl | 13.5 µM (active) |
| O=S1(=O)C=C(Sc2nc3cc(Cl)ccc3o2)c2ccccc21 | 0.849 µM (active) |
| Fc1ccccc1-c1nc(-c2ccc(Cl)cc2)no1 | 0.478 µM (active) |
| O=C(Nc1nccc(-c2cccs2)n1)c1cccs1 | 10.7 µM (active) |
| O=C(NC(=S)Nc1cc(C(F)(F)F)ccc1Cl)c1ccccc1 | inactive |
| O=C1C(=Cc2cccc(Cl)c2)Cc2ccccc21 | 1.07 µM (active) |
| CSc1nc(Oc2ccc3ccccc3c2)c2sccc2n1 | inactive |
| Clc1ccc(/C=N/Nc2nnc(Cl)c3ccccc23)cc1 | 0.338 µM (active) |
| CCOCCCNC(=O)c1ccc(-n2c(-c3ccccc3)cc3c2CCC(C)C3)cc1 (stereo not drawn) | inactive |
| O=C(NC(=S)Nc1ccc(Cl)cn1)c1cccs1 | 0.151 µM (active) |
